# Data: PubChem BioAssay
# Some of the results follow. Calls of active or inactive are those of the source. Unless noted, no rule for the calls is given here.
# Legend:
# [1] = Brca1-Bard1 BiLC signal decrease – luminescence, single concentration, counter-screen for Mdm2/MdmX interaction inhibitor project, confirmation (AID 504668); details: Brca1/Bard1 bimolecular luciferase complementation counterscreen, at 8 µM, stronger effect = higher value
# [2] = apoptosome-driven caspase-3 activation blockers – biochemical, fluorescence, DEVD-Rh110, 20 µM, confirmation (AID 504614;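 active = mean inhibition of at least 40% at 20 µM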;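 also: plate controls were DMSO wells for no effect and DEVD-CHO caspase inhibitor control wells for full effect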); details: reconstituted apoptosome, caspase-3 DEVD-Rh110 fluorescence; at 20 µM; stronger effect = higher value
# [3] = detection-step artefacts after completed caspase reaction – biochemical, fluorescence, Rh110, 20 µM, artefact control for Apaf-1 inhibitor project, confirmation (AID 504615;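 active = signal rise of 40% or more at 20 µM, treated as a fluorescence artifact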); details: quenched caspase reaction, at 20 µM, stronger effect = higher value
# [4] = fluorescence interference of Apaf-1 inhibitor hits, dose response, artefact control for Apaf-1 inhibitor project (AID 588538); details: fluorescence interference counterscreen, Apaf-1 assay format
# [5] = HIF-2a driven luciferase blockers, single dose – luminescence, 786-0 RCC cells, confirmation (AID 651580;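 active = mean inhibition across four replicates of at least 40 percent at the single tested concentration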); details: HIF-2a luciferase reporter luminescence, overnight, at 18.8 µM, stronger effect = higher value
# [6] = HIF-1a luciferase reporter signal reduction – MiaPaCa-2 cells, single concentration, counter-screen for HIF-2a inhibitor project, confirmation (AID 651589;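 active = mean inhibition of the reporter signal across four replicates at the single tested dose of 50% or more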); details: MiaPaCa-2 HIF-1a luciferase reporter, desferoxamine, overnight; at 18.8 µM; stronger effect = higher value
# [7] = inhibition of PEG-3 promoter luciferase signal – cell-based, HeLa, luciferase reporter, single concentration, confirmation (AID 602417;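 active = at 20 µM dose, 40% or more inhibition averaged across four replicates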); details: HeLa PEG-Prom luciferase reporter, luminescence, overnight; at 20 µM; stronger effect = higher value
# [8] = biological target: PEG-3 (UniProt Q6IN02); test: inhibition of PEG-3 promoter-driven reporter – cell-based, HeLa, luciferase, CREF/GAPDH counter-screen panel, dose response (AID 624167); details: CREF/GAPDH counter-screens; HeLa PEG-Prom luciferase reporter, overnight, run 1, dose range 1, at 100 µM (top of the series) unless noted
# PEG-3, sequence (Q6IN02 whole entry, looked up): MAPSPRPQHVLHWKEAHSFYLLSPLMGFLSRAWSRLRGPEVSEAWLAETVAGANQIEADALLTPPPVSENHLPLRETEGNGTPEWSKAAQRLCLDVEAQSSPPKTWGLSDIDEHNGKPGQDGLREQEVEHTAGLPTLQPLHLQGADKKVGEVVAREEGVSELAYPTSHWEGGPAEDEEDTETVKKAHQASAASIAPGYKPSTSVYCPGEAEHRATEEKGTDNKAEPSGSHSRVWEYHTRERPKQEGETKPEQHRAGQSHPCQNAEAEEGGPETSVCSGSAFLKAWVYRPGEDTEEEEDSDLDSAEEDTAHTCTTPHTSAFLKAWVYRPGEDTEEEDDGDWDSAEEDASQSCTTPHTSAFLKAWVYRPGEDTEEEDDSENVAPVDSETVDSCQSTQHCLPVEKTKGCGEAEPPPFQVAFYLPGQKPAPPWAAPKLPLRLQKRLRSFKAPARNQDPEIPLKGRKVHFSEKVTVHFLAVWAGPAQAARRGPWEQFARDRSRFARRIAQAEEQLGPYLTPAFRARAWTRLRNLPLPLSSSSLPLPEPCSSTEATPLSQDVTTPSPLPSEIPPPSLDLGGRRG
# [9] = biological target: PEG-3 (UniProt Q6IN02); test: as above; details: CREF/GAPDH counter-screens; HeLa PEG-Prom luciferase reporter, overnight, run 2, dose range 1, at 100 µM (top of the series) unless noted
# [10] = biological target: COP9 signalosome complex subunit 5 (Homo sapiens) (UniProt Q92905); test: blockers of CSN-driven cullin deneddylation – biochemical, fluorescence polarization, single concentration, SCF-Nedd8OG substrate, confirmation (AID 720654; in the data active = inhibition above about 50%;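 also: 0% = DMSO with enzyme and 100% = no enzyme wells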); details: Csn5 deneddylation of SCF-Nedd8OG, 90 min, at 16.6 µM, stronger effect = higher value
# COP9 signalosome complex subunit 5 (Homo sapiens), sequence (Q92905 whole entry, looked up, one chain of several): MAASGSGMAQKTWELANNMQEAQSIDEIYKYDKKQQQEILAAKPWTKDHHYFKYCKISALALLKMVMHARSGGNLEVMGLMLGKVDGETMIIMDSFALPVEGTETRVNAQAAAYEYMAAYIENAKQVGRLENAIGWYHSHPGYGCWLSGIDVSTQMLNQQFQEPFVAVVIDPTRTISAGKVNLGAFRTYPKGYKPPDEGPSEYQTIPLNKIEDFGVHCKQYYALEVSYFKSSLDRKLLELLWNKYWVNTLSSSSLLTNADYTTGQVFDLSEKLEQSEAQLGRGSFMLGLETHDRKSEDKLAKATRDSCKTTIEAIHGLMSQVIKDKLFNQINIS
# [11] = biological target: 72 kDa type IV collagenase (Homo sapiens) (UniProt P08253); test: human MMP-2 inhibitors, single-point check – biochemical, fluorescence, single concentration, counter-screen for CSN deneddylation inhibitor project, confirmation (AID 720655;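 active = corrected plate-normalized z-score of 5 or more, or -5 or less, or inhibition of 15% or more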;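 also: plate controls were DMSO wells with enzyme for no effect and buffer wells lacking MMP-2 for full effect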); details: recombinant MMP-2, FRET substrate fluorescence, 60 min; at 16.6 µM
# 72 kDa type IV collagenase (Homo sapiens), sequence (P08253 whole entry, looked up): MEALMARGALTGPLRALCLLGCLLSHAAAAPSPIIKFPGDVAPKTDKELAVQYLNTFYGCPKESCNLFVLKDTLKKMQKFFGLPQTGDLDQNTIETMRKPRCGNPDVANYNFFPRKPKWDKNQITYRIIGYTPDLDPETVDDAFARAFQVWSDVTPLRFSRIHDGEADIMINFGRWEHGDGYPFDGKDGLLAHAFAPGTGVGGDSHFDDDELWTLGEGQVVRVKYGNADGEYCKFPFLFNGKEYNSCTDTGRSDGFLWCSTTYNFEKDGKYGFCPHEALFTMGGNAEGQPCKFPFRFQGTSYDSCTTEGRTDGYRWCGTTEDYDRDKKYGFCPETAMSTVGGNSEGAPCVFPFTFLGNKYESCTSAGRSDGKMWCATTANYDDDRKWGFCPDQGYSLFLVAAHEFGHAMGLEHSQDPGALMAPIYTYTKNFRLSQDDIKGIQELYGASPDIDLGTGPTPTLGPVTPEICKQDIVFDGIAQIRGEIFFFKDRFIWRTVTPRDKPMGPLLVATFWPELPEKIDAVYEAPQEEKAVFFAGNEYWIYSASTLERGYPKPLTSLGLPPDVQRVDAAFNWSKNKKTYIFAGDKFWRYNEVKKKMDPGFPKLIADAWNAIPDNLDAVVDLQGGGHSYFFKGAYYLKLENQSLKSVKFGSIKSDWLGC
# [12] = biological target: Prothrombin (Bos taurus) (UniProt P00735); test: thrombin cleavage blockers, FP readout – biochemical, fluorescence polarization, single concentration, counter-screen for CSN deneddylation inhibitor project, confirmation (AID 720656;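 active = inhibition at or above a set limit, with a fluorescence interference ratio between 0.5 and a set maximum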); details: bovine thrombin cleavage of Ub4-pepOG, at 16.6 µM, stronger effect = higher value
# Prothrombin (Bos taurus), sequence (P00735 whole entry, looked up): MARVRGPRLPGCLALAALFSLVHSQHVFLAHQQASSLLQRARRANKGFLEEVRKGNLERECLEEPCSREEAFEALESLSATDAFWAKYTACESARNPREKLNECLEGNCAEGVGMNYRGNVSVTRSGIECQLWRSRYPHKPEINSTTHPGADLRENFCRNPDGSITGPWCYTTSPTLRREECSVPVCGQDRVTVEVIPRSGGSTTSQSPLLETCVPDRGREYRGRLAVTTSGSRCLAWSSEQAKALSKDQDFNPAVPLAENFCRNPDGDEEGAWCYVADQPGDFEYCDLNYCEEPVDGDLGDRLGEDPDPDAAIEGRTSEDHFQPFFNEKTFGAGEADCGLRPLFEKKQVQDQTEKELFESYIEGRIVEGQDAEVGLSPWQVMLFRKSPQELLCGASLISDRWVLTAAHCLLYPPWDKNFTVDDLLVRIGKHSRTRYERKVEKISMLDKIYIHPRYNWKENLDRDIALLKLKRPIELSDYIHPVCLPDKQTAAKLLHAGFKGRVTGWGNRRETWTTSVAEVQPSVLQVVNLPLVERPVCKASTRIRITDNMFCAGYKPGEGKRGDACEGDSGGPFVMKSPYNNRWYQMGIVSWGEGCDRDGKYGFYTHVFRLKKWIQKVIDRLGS
# [13] = biological target: Tumor necrosis factor receptor superfamily member 10B (Homo sapiens) (UniProt O14763); test: viability loss of caspase-8 NB7 cells with TRAIL – with/without TRAIL, luminescence panel, confirmation (AID 651596; in the data active = activity above about 50%); details: NB7 neuroblastoma + caspase-8, TRAIL sensitization, NB7 Caspase-8, with TRAIL, mean of runs, at 10 µM, stronger effect = higher value
# Tumor necrosis factor receptor superfamily member 10B (Homo sapiens), sequence (O14763 whole entry, looked up): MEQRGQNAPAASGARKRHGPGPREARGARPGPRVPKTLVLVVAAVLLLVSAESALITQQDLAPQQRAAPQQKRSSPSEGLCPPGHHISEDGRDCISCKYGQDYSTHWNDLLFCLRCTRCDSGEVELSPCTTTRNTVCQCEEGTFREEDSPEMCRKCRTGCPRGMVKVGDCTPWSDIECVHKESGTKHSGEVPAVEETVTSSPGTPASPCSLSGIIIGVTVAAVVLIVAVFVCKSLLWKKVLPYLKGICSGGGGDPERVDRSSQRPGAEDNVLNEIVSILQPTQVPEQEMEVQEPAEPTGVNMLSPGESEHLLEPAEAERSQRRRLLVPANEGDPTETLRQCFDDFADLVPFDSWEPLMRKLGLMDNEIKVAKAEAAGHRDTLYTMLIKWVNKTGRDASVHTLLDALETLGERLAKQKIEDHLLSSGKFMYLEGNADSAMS
# [14] = as above; details: NB7 neuroblastoma + caspase-8, without TRAIL, NB7 Caspase-8, without TRAIL, mean of runs, at 10 µM
smiles,measurement,setting,value
CN1C2CCC1/C(=C\c1ccccc1F)C(=O)/C2=C/c1ccccc1F,inhibition,[1],35.1% (active)
O=C(Nc1cc(Cl)ccc1O)c1snnc1-c1ccccc1,inhibition,[1],23% (active)
Cc1ccc(/C=C/C(O)=C2/C(=O)N(C)C3(C)CC2c2ccccc2O3)cc1 (stereo unspecified),inhibition,[1],30.1% (active)
C/C(N=Nc1nc2ccccc2s1)=N\Nc1ccccc1O,inhibition,[1],26.2% (active)
COCCNC(=O)Nc1ccc2nc(-c3ccco3)c(-c3ccco3)nc2c1,inhibition,[2],40.9% (active)
same,activation (fluorescence interference),[3],-1.4% (inactive)
same,IC50,[4],> 100 µM (inactive)
same,inhibition,[5],-38.7% (inactive)
same,inhibition,[6],8.69% (inactive)
CCc1cc(C(=O)N2CCc3c([nH]c4ccccc34)C2c2ccc(OC)cc2F)no1 (stereo unspecified),inhibition,[1],34.5% (active)
COc1ccc(C2Oc3ccccc3C3=C2C(c2cccs2)n2ncnc2N3)cc1 (stereo unspecified),inhibition,[1],29.5% (active)
O=C(CCNS(=O)(=O)c1ccccc1)NCCSc1ccc(Br)cc1,inhibition,[2],40% (active)
same,activation (fluorescence interference),[3],5.12% (inactive)
same,IC50,[4],> 100 µM (inactive)
Cn1c(C(=O)NCc2ccccc2)cc2oc3ccccc3c21,inhibition,[1],32.1% (active)
N#CCSc1nc2c(sc(=S)n2Cc2ccco2)c(=O)n1-c1ccc(F)cc1,inhibition,[1],31.6% (active)
FC(F)(F)c1ccc(CN2C[C@@H]3C(c4ccccc4)C4(c5ccccc5)CC3(C4)[C@H]2c2ccccc2)cc1 (stereo partly specified),inhibition,[1],27.2% (active)
O=C(CCCN1C(=O)/C(=C\c2cccc(Br)c2)SC1=S)Nc1cccnc1,inhibition,[1],24.4% (active)
CCn1cc(CN2CCC(C(=O)Nc3cccc(-c4cccc(Cl)c4)c3)CC2)c(C)n1,inhibition,[2],12.8% (inactive)
same,activation (fluorescence interference),[3],5.12% (inactive)
same,inhibition,[7],95.8% (active)
same,inhibition,[8],98.4%
same,inhibition,[9],101%
CC1(C)Cc2c(sc(NC(=O)c3ccc(C(=O)c4ccccc4)cc3)c2C(N)=O)C(C)(C)N1,inhibition,[1],34.2% (active)
CN1CCN(CCCNC(=O)c2ccc(/C=C3\Oc4ccccc4N(Cc4ccc(Cl)cc4)C3=O)cc2)CC1,inhibition,[2],39.1% (inactive)
same,activation (fluorescence interference),[3],6.39% (inactive)
same,inhibition,[5],-0.07% (inactive)
same,inhibition,[6],106% (active)
same,inhibition,[10],-18.2% (inactive)
same,inhibition,[11],11.2% (inactive)
same,inhibition,[12],-9.75% (inactive)
same,activity,[13],41.5%
same,activity,[14],75%
Oc1ccc2ccccc2c1N=Nc1ccccn1,inhibition,[1],28% (active)
CCOC(=O)C1=C(c2ccccc2)NC(=O)NC1c1ccc(O)c(Cl)c1 (stereo unspecified),inhibition,[1],30.5% (active)
COc1ccc(C(=O)N/N=C(\Cc2ncc[nH]2)c2ccccc2)cc1,inhibition,[1],25.7% (active)
O=C(CSc1nnnn1-c1ccccc1)Nc1nsc(-c2ccccc2)n1,inhibition,[1],27.7% (active)
O=C(NC1CCCc2c1cnn2-c1ccccc1F)c1ccccn1 (stereo unspecified),inhibition,[1],28.6% (active)
CC(=O)Nc1nc(C)c(-c2csc(Nc3ccc(S(N)(=O)=O)cc3)n2)s1,inhibition,[1],31.7% (active)
CC(C)Cn1c(N)c(C(=O)NCc2cccs2)c2nc3ccccc3nc21,inhibition,[2],38.4% (inactive)
same,activation (fluorescence interference),[3],5.03% (inactive)
same,inhibition,[10],99.2% (active)
same,inhibition,[11],1.55% (inactive)
same,inhibition,[12],-0.76% (inactive)
CN1CCN(C(=O)CCCN2C(=O)/C(=C/c3cccc(Br)c3)SC2=S)CC1,inhibition,[1],29.2% (active)
CCN1C(=O)C2(Nc3ccccc3-c3nc4ccccc4n32)c2cc(OC)ccc21 (stereo unspecified),inhibition,[1],23.7% (active)
Cc1ccc(N=C2NC(=O)/C(=C/C=C/c3ccco3)S2)cc1C,inhibition,[2],26.1% (inactive)
same,activation (fluorescence interference),[3],20.6% (inactive)
same,inhibition,[10],25.6% (inactive)
same,inhibition,[11],13.5% (inactive)
same,inhibition,[12],7.38% (inactive)
CC(=O)NC(=S)Nc1ccc(NC(=S)NC(=O)/C=C/c2ccco2)cc1,inhibition,[1],35% (active)
COc1ccc(Cl)cc1NC(=O)c1nnn(CC(=O)Nc2ccc(OC)c(OC)c2)c1N,inhibition,[1],31.7% (active)
Nc1cccc2nc3ccccc3cc12,inhibition,[1],32.2% (active)
CCOC(=O)c1nc(NNC(=O)c2ccc([N+](=O)[O-])cc2)sc1C,inhibition,[1],27.4% (active)
COc1cc(NC(=S)NC(=O)c2ccc(C(C)(C)C)cc2)ccc1NC(=O)c1cccs1,inhibition,[1],27.7% (active)
